Holding throughout (experiment): NCI-60 one-dose screen, 48 h (100 = growth as untreated, 0 = no growth, -100 = all killed)
Assay [1] relates to HCT-15 colon. Particulars: 10 µM unless noted.
The test system of assay [2] is HT29 colon. The note with it: 10 µM unless noted.
In assay [3] the test system is SNB-75 CNS. The note with it: 10 µM unless noted.
Assay [4] relates to SNB-19 CNS. The note with it: 10 µM unless noted.
The subject of assay [5] is U251 CNS. The note with it: 10 µM unless noted.
Assay [6] has as its system PC-3 prostate. Particulars: 10 µM unless noted.
The test system of assay [7] is SK-MEL-5 melanoma. Particulars: 10 µM unless noted.
Assay [8] has as its system UACC-62 melanoma. Particulars: 10 µM unless noted.
The subject of assay [9] is LOX IMVI melanoma. Particulars: 10 µM.
Assay [10] concerns SK-MEL-28 melanoma. The note with it: 10 µM unless noted.
Assay [11] deals with SK-MEL-2 melanoma. Particulars: 10 µM unless noted.
The test system of assay [12] is EKVX NSCLC. Particulars: 10 µM unless noted.
Assay [13] deals with SN12C renal. The note with it: 10 µM unless noted.
Assay [14] relates to UO-31 renal. The note with it: 10 µM unless noted.
Assay [15] concerns ACHN renal. Particulars: 10 µM unless noted.
Assay [16] concerns CAKI-1 renal. Particulars: 10 µM unless noted.
For assay [17], the system named is A498 renal. The note with it: 10 µM unless noted.
Assay [18] concerns CCRF-CEM leukemia. Particulars: 10 µM unless noted.
Assay [19] relates to MOLT-4 leukemia. Particulars: 10 µM unless noted.
Assay [20] concerns TK-10 renal. Particulars: 10 µM unless noted.

Here are results for 9 compounds from PubChem BioAssay (NCI).

This is part of a sample that, as a whole, favours compounds with a hit. Of some 83,000 tested, about 20% had one in any assay.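 Plates (96-well) were seeded with cells, treated with compound at one concentration, and incubated for 48 hours before percent growth was determined.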 Values without a mark were called inactive. Active and inactive are the calls of the source. How the source made its calls: active means growth percent below 10; inactive means the rest.

As to `CCOC(=O)c1cc(Cl)c(O)c(Cl)c1`, the growth in [1] was 104%; in assay [2] it was 103%; in assay [3], 103%; in [4] it was 106%; in assay [5], 104%; in assay [6] it was 101%. Moreover, the growth in [7] was 102%; in [8], 105%; in [9], 102%; in assay [10], 106%; in assay [11] it was 106%; in assay [12] it was 109%. In addition, the growth in assay [13] was 107%; in [14], 92.3%; in assay [15] it was 103%; in assay [16], 109%; in assay [17] it was 104%; in assay [18], 90.8%. Besides, the growth in [19] is 89.6%.

Turning to `Cc1ccc(C)c(CCO)c1`, the growth was 112% in [1]; 109% in assay [2]; 95.7% in [3]; 101% in assay [4]; 90.6% in assay [5]; 95.5% in assay [6]. In addition, the growth in [7] was 90.7%; in assay [8], 103%; in [9] it was 100%; in assay [10], 105%; in [11], 134%; in assay [12], 112%. In addition, the growth in assay [13] is 99.9%; in assay [14] it was 93.7%; in [20], 99.6%; in assay [16], 115%; in assay [17] it was 85.8%; in assay [18], 119%. The growth in [19] was 113%.

In the case of `Cn1c2ccccc2c2nnc(NCCCCO)nc21`, the growth in assay [1] is 88.9%; in assay [2], 102%; in [3], 56.2%; in [4], 94.7%; in assay [5] it was 103%; in assay [6] it was 100%. For the same compound, the growth in [7] is 94.4%; in [8], 103%; in assay [9] it was 89.1%; in [10], 109%; in assay [11], 108%; in assay [12], 76.3%. The growth is 94.3% in assay [13]; 68.4% in [14]; 123% in assay [20]; 66.4% in assay [16]; 105% in assay [17]; 107% in assay [18]. For the same compound, the growth in assay [19] was 97.7%.

Take `Cc1ccc(N2C(=O)c3cccc4c(N)c(S(=O)(=O)O)cc(c34)C2=O)cc1`: the growth is 105% in [1]; 124% in [2]; 111% in assay [3]; 112% in [4]; 96.7% in assay [5]; 90% in assay [6]. Further, the growth in [7] is 102%; in assay [8] it was 97.4%; in assay [9], 95%; in [10], 124%; in assay [11], 82.3%; in assay [12], 113%. Further, the growth in [13] was 105%; in assay [14], 77.3%; in assay [20], 124%; in [16], 108%; in assay [17], 136%; in [18], 100%. In addition, the growth in assay [19] was 115%.

On to `Cc1ccc(N)c(S(=O)(=O)O)c1`, for which the growth in [1] is 103%; in [2], 96.1%; in assay [3], 75.6%; in assay [4], 99.5%; in assay [5], 104%; in [6] it was 107%. Besides, the growth in assay [7] was 98.1%; in assay [8], 98.9%; in [9], 104%; in assay [10], 126%; in [11], 84.3%; in [12], 110%. Also, the growth in assay [13] is 100%; in [14] it was 92.1%; in assay [20], 128%; in assay [16] it was 90.8%; in [17] it was 118%; in assay [19], 83.6%.

In the case of `Cc1ccnc(Nc2nc3ccccc3[nH]2)n1`, the growth in assay [1] was 101%; in assay [2], 100%; in assay [3], 109%; in assay [4], 112%; in assay [5], 103%; in [6], 101%. Moreover, the growth is 105% in [7]; 113% in assay [8]; 97.9% in assay [9]; 115% in assay [10]; 105% in assay [11]; 104% in assay [12]. Also, the growth in [13] was 104%; in [14] it was 104%; in assay [15], 106%; in assay [18], 93.3%; in [19], 92.4%.

For `CCC(=O)C1C(=O)c2ccccc2C1=O`, the growth is 113% in assay [1]; 100% in assay [2]; 83.1% in [3]; 109% in assay [4]; 105% in [5]; 92.2% in assay [6]. Besides, the growth in [7] was 110%; in [8], 104%; in assay [9] it was 98.1%; in assay [10] it was 120%; in assay [11], 102%; in [12], 82.6%. The growth in assay [13] was 109%; in [14], 68.8%; in assay [15] it was 115%; in assay [17], 114%; in assay [18] it was 107%; in [19], 136%.

For `O=C1Nc2ccccc2/C1=C\c1ccccc1O`, the growth was 93.3% in [1]; 116% in [2]; 64.9% in assay [3]; 101% in [4]; 93.5% in assay [5]; 96.8% in assay [6]. Moreover, the growth in [7] was 92.6%; in [8] it was 80.5%; in assay [9], 84.8%; in assay [10], 97%; in assay [11] it was 107%; in assay [12], 56.4%. In addition, the growth in assay [13] is 92.5%; in assay [14] it was 51.3%; in assay [15], 85.4%; in assay [16] it was 88.6%; in [17], 105%; in assay [19], 74.6%.

In the case of `CCOC(=O)c1ccc(NC(=O)Nc2nccs2)cc1`, the growth is 4.65% (active) in assay [1]; -25.6% (active) in assay [2]; 61.5% in [3]; 11.6% in assay [4]; 12.5% in assay [5]; 22.8% in assay [6]. Also, the growth was -67.3% (active) in [7]; 31.8% in [8]; 11.9% in assay [9]; 40.9% in assay [10]; -38.4% (active) in assay [11]; 55.5% in assay [12]. Also, the growth in [13] was 24.7%; in assay [14], 14.8%; in [20], 31.6%; in assay [16], 22.2%; in assay [17], 7.68% (active); in assay [18], -0.276% (active). Besides, the growth in assay [19] was -2.7% (active).
